Measured values from PubChem BioAssay (NCATS).
Inconclusive results are not listed. Active and inactive are the calls of the source. Unless noted, the call rests on the fitted dose curve.

Assays:
[1] = qHTS drug screen for cell cycle checkpoint inhibitors in PARPi-resistant BRCA-mutant ovarian cancer cell lines. (AID 1963452); conditions: PEO1/OlaR viability, CellTiter-Glo luminescence, 96 h, stronger effect = lower value
Method in brief: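 PEO1, PEO4 and PEO1/OlaR ovarian cancer cells, 600 per well, exposed 96 h at 37C to a dilution series. Viability read by CellTiter-Glo luminescence, normalized to DMSO and empty wells; activity summarized as Z-AUC.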

[2] = qHTS for identification of novel therapeutic agents for treatment of microphthalmiaassociated transcription factor (MiT) renal cell carcinoma (RCC) (AID 1963991); conditions: CellTiter-Glo, 48 h, stronger effect = lower value
Method in brief: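 Three TFE3-fusion RCC cell lines (UOK109, UOK124, UOK145), 500 cells/well, were exposed to the 1912-compound MIPE 4.0 library for 48 hours at 37 C. Viability was read by CellTiter-Glo luminescence, normalised to DMSO (100%) and empty wells (0%), with 11-concentration curve fits.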

[3] = biological target: Nuclear receptor subfamily 1 group I member 2 (Homo sapiens) (UniProt O75469); test: Dual reporter qHTS for agonist of Pregnane X Receptor (hPXR) against the NCATS DSHEA and TCM libraries: Luminescence readout (AID 1920059; active means well fitted curve in the direction sought with a large enough effect; an effect the other way counts as inactive or inconclusive; further: 0% is about no effect); conditions: hPXR dual reporter cells, luciferase luminescence agonist; series mostly up to 40 µM
Method in brief: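 hPXR-Luc HepG2 cells, 2000/well in 5% charcoal-stripped FBS medium, attached 5 h, then exposed 24 h at 37C to compounds. Viability by CellTiter-Fluor, then luciferase luminescence with ONE-Glo.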

[4] = biological target: Nuclear receptor subfamily 1 group I member 2 (Homo sapiens) (UniProt O75469); test: Dual reporter qHTS for antagonist of Pregnane X Receptor (hPXR) against the NCATS DSHEA and TCM libraries: Luminescence Readout (AID 1920060; active means well fitted curve in the direction sought with a large enough effect; an effect the other way counts as inactive or inconclusive;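 further: HepG2 cells carrying hPXR luciferase reporter stimulated with rifampicin at 2 µM; 0% is about no effect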); conditions: hPXR dual reporter cells, luciferase luminescence, antagonist mode; series mostly up to 40 µM
Method in brief: (§1)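 Antagonist mode: rifampicin 2 uM final co-added with compounds to hPXR-LucHepG2 cells for 24 h at 37C. Viability by CellTiter-Fluor, Ex/Em 405/540 nm, 1 h; reporter by ONE-Glo luminescence.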

[5] = Dual reporter qHTS for antagonist of Pregnane X Receptor (hPXR) against the NCATS DSHEA and TCM libraries: Fluorescence Readout (AID 1920061; active means well fitted curve in the direction sought with a large enough effect; an effect the other way counts as inactive or inconclusive; further: 0% is about no effect); conditions: PXR dual reporter cells, antagonist mode; series mostly up to 40 µM
Method in brief: as §1

[6] = measured here: PEO1 parental Z-AUC
[7] = TFE3-RCC UOK109 viability, measured here: UOK109 Z-AUC
[8] = TFE3-RCC viability, measured here: UOK124 Z-AUC
[9] = TFE3-RCC viability, measured here: UOK145 Z-AUC

Chain of Nuclear receptor subfamily 1 group I member 2 (Homo sapiens) (O75469 whole entry, looked up): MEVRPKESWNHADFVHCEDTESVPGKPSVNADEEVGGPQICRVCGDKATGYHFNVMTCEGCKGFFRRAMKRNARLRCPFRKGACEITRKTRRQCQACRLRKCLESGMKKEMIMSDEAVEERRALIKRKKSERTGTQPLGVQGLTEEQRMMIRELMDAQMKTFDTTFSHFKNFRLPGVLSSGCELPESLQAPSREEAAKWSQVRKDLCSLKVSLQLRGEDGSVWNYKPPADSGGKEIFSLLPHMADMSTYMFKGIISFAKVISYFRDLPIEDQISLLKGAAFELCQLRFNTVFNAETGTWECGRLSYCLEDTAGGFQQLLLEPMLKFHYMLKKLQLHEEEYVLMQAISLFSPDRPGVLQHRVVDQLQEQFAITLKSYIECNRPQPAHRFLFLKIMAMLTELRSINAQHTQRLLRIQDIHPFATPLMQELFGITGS

O=C(NCC1CCCCN1)c1cc(OCC(F)(F)F)ccc1OCC(F)(F)F (stereo unspecified)
Z-AUC [1]: -0.39 (inactive)
Z-AUC [1, 6]: -0.839
Z-AUC ([1]; measured here: PEO4 Z-AUC): -1.07

Clc1ccc(C(Cn2ccnc2)OCc2c(Cl)cccc2Cl)c(Cl)c1 (stereo unspecified)
Z-AUC [1]: 0.975 (inactive)
Z-AUC [1, 6]: 0.252
Z-AUC ([1]; measured here: PEO4 Z-AUC): 0.49

NCCCCNCCCN
Z-AUC [1]: 0.434 (inactive)
Z-AUC [1, 6]: 1.13
Z-AUC ([1]; measured here: PEO4 Z-AUC): 0.641

Oc1ccc2ccccc2c1SSc1c(O)ccc2ccccc12
Z-AUC [1]: -0.118 (inactive)
Z-AUC [1, 6]: 0.665
Z-AUC ([1]; measured here: PEO4 Z-AUC): 0.501

CC(=O)N1CCN(c2ccc(OC[C@H]3CO[C@](Cn4ccnc4)(c4ccc(Cl)cc4Cl)O3)cc2)CC1
Z-AUC [1]: 0.477 (inactive)
Z-AUC [1, 6]: 0.452
Z-AUC ([1]; measured here: PEO4 Z-AUC): 0.494

Clc1ccc(C(Cn2ccnc2)OCc2ccc(Sc3ccccc3)cc2)c(Cl)c1 (stereo unspecified)
Z-AUC [1]: -1.08 (inactive)
Z-AUC [1, 6]: -0.535
Z-AUC ([1]; measured here: PEO4 Z-AUC): -0.326

O=C(c1ccccc1)c1ccc2n1CCC2C(=O)O (stereo unspecified)
Z-AUC [1]: 1.02 (inactive)
Z-AUC [1, 6]: 0.719
Z-AUC ([1]; measured here: PEO4 Z-AUC): 0.897

Clc1ccc2c(N3CCN(CCCN4CCN(c5ccnc6cc(Cl)ccc56)CC4)CC3)ccnc2c1
Z-AUC [1]: 0.751 (inactive)
Z-AUC [1, 6]: 0.492
Z-AUC ([1]; measured here: PEO4 Z-AUC): 0.795

Cc1ccc(S(=O)(=O)NC(=O)NN2CC3CCCC3C2)cc1 (stereo unspecified)
Z-AUC [1]: 1.31 (inactive)
Z-AUC [1, 6]: 0.956
Z-AUC ([1]; measured here: PEO4 Z-AUC): 1.09

CCOC(=O)C(C)Oc1cccc2c(=O)n(CC(=O)Nc3ccc4c(c3)OCCO4)ccc12 (stereo unspecified)
Z-AUC [1]: 0.881 (inactive)
Z-AUC [1, 6]: 0.435
Z-AUC ([1]; measured here: PEO4 Z-AUC): 0.282
z-score [2, 7]: 0.811
z-score [2, 8]: 0.396
z-score [2, 9]: 0.65

S=c1nc[nH]c2nc[nH]c12
Z-AUC [1]: -0.8 (inactive)
Z-AUC [1, 6]: -0.506
Z-AUC ([1]; measured here: PEO4 Z-AUC): -0.594

COCCCN1CCC(NC(=O)c2cc(Cl)c(N)c3c2OCC3)CC1
Z-AUC [1]: 1.78 (inactive)
Z-AUC [1, 6]: 1.56
Z-AUC ([1]; measured here: PEO4 Z-AUC): 1.58

Oc1ccc(-c2nc(-c3ccc(F)cc3)c(-c3ccncc3)[nH]2)cc1
Z-AUC [1]: 1.12 (inactive)
Z-AUC [1, 6]: -0.0618
Z-AUC ([1]; measured here: PEO4 Z-AUC): 0.0892

Cc1cc(Cl)ccc1OCCCC(=O)NO
Z-AUC [1]: 0.502 (inactive)
Z-AUC [1, 6]: 0.403
Z-AUC ([1]; measured here: PEO4 Z-AUC): 0.182

CC(C)Oc1ccc2c(=O)c(-c3ccccc3)coc2c1
Z-AUC [1]: 0.208 (inactive)
Z-AUC [1, 6]: -0.757
Z-AUC ([1]; measured here: PEO4 Z-AUC): -0.189
z-score [2, 7]: 0.973
z-score [2, 8]: 0.495
z-score [2, 9]: -0.312

O=c1cc(N2CCOCC2)oc2c(-c3ccccc3)cccc12
Z-AUC [1]: 0.98 (inactive)
Z-AUC [1, 6]: 0.743
Z-AUC ([1]; measured here: PEO4 Z-AUC): 0.809

O=C(CCc1ccc(O)cc1)c1c(O)cc(O)cc1O
Z-AUC [1]: -0.868 (inactive)
Z-AUC [1, 6]: -0.361
Z-AUC ([1]; measured here: PEO4 Z-AUC): -0.52

O=Nc1c(-c2c(O)[nH]c3cc(Br)ccc23)[nH]c2ccccc12
Z-AUC [1]: -0.607 (inactive)
Z-AUC [1, 6]: -0.18
Z-AUC ([1]; measured here: PEO4 Z-AUC): -0.803

Nc1nc(N)c(N=O)c(OCC2CCCCC2)n1
Z-AUC [1]: -0.0306 (inactive)
Z-AUC [1, 6]: 0.757
Z-AUC ([1]; measured here: PEO4 Z-AUC): 0.22

Cc1cc(O)c2c(c1)C(=O)c1cc(O)cc(O)c1C2=O
outcome [3]: inactive
outcome [4]: inactive
outcome [5]: inactive
Z-AUC [1]: 0.333 (inactive)
Z-AUC [1, 6]: 0.799
Z-AUC ([1]; measured here: PEO4 Z-AUC): 0.55

COc1cc2c(N3CCN(C(=O)Nc4ccc(OC(C)C)cc4)CC3)ncnc2cc1OCCCN1CCCCC1
Z-AUC [1]: 1.04 (inactive)
Z-AUC [1, 6]: 0.804
Z-AUC ([1]; measured here: PEO4 Z-AUC): 1.1

O=C1c2c(O)cc(O)cc2OC(c2ccc(O)c(O)c2)C1O (stereo unspecified)
Z-AUC [1]: -0.835 (inactive)
Z-AUC [1, 6]: -0.249
Z-AUC ([1]; measured here: PEO4 Z-AUC): -0.326
z-score [2, 7]: -0.477
z-score [2, 8]: 0.528
z-score [2, 9]: 0.535

COc1ccccc1N1CCN(CCN(C(=O)C2CCCCC2)c2ccccn2)CC1
Z-AUC [1]: 0.61 (inactive)
Z-AUC [1, 6]: 0.37
Z-AUC ([1]; measured here: PEO4 Z-AUC): 0.876
